# Laboratory results published in PubChem BioAssay AID1159580 (chemical genetic matrix, 2015).
# Among all 5,500 compounds or so, about 2,000 (36%) were called active. Roughly 18% stayed inconclusive and do not appear here. This is one part of the list. Values without a mark were called inactive. Cut-off read from the data, not from the text of the source: active = normalized growth mostly below about 0.91 (no sharp cut-off); inconclusive = no clear call, values can overlap the other calls; inactive = mostly above about 0.92.
# Assay: chemical genetic growth profiling, strain panel (AID 1159580);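 note: tested at 20 µM; growth read once vehicle control cultures reached saturation at 30 °C; 1 = growth at the plate median or of vehicle wells; lower values mean less growth of the strain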
# Conditions: S. cerevisiae deletion strains, growth OD
smiles,measurement,setting,value
COc1cccc2c1CCC1CC(=O)CCC21C (stereo unspecified),normalized growth,"locus YAL021C, strain ccr4, stronger effect = lower value",0.99
same,normalized growth,"locus YAL026C, strain drs2, stronger effect = lower value",0.994
same,normalized growth,"locus YAL030W, strain snc1, stronger effect = lower value",0.991
same,normalized growth,"locus YBL061C, strain skt5, stronger effect = lower value",1
same,normalized growth,"locus YBR009C, strain hhf1, stronger effect = lower value",0.996
same,normalized growth,"locus YBR021W, strain FUR4, stronger effect = lower value",0.92
same,normalized growth,"locus YBR023C, strain chs3, stronger effect = lower value",0.993
same,normalized growth,"locus YBR171W, strain sec66, stronger effect = lower value",0.985
same,normalized growth,"locus YBR229C, strain ROT2, stronger effect = lower value",0.992
same,normalized growth,"locus YBR231C, strain swc5, stronger effect = lower value",0.996
same,normalized growth,"locus YBR279W, strain paf1, stronger effect = lower value",0.988
same,normalized growth,"locus YCL011C, strain gbp2, stronger effect = lower value",1
same,normalized growth,"locus YCL016C, strain dcc1, stronger effect = lower value",0.995
same,normalized growth,"locus YCL029C, strain bik1, stronger effect = lower value",0.955
same,normalized growth,"locus YCL061C, strain MRC1, stronger effect = lower value",0.996
same,normalized growth,"locus YCL069W, strain vba3, stronger effect = lower value",0.994
same,normalized growth,"locus YCR088W, strain abp1, stronger effect = lower value",0.993
same,normalized growth,"locus YDL005C, strain med2, stronger effect = lower value",1
same,normalized growth,"locus YDL035C, strain GPR1, stronger effect = lower value",0.982
same,normalized growth,"locus YDL040C, strain nat1, stronger effect = lower value",0.992
same,normalized growth,"locus YDL074C, strain BRE1, stronger effect = lower value",0.931
same,normalized growth,"locus YDL101C, strain DUN1, stronger effect = lower value",0.986
same,normalized growth,"locus YDL134C, strain PPH21, stronger effect = lower value",0.956
same,normalized growth,"locus YDL185W, strain tfp1, stronger effect = lower value",0.953
same,normalized growth,"locus YDL192W, strain arf1, stronger effect = lower value",0.936
same,normalized growth,"locus YDR001C, strain nth1, stronger effect = lower value",0.984
same,normalized growth,"locus YDR069C, strain doa4, stronger effect = lower value",1.01
same,normalized growth,"locus YDR101C, strain arx1, stronger effect = lower value",0.983
same,normalized growth,"locus YDR137W, strain rgp1, stronger effect = lower value",0.998
same,normalized growth,"locus YDR159W, strain sac3, stronger effect = lower value",1.02
same,normalized growth,"locus YDR162C, strain NBP2, stronger effect = lower value",0.919
same,normalized growth,"locus YDR195W, strain ref2",1.07
same,normalized growth,"locus YDR297W, strain sur2, stronger effect = lower value",1
same,normalized growth,"locus YDR318W, strain mcm21, stronger effect = lower value",0.937
same,normalized growth,"locus YDR334W, strain swr1, stronger effect = lower value",1
same,normalized growth,"locus YDR335W, strain msn5, stronger effect = lower value",1
same,normalized growth,"locus YDR388W, stronger effect = lower value",0.948
same,normalized growth,"locus YDR392W, strain spt3, stronger effect = lower value",0.873
same,normalized growth,"locus YDR502C, strain sam2, stronger effect = lower value",0.912 (active)
same,normalized growth,"locus YEL003W, strain gim4, stronger effect = lower value",0.981
same,normalized growth,"locus YEL037C, strain rad23, stronger effect = lower value",0.992
same,normalized growth,"locus YEL061C, strain CIN8 (second series), stronger effect = lower value",0.995
same,normalized growth,"locus YEL061C, strain CIN8, stronger effect = lower value",0.987
same,normalized growth,"locus YER015W, strain faa2, stronger effect = lower value",1
same,normalized growth,"locus YER016W, strain bim1, stronger effect = lower value",0.994
same,normalized growth,"locus YER110C, stronger effect = lower value",0.934
same,normalized growth,"locus YER111C, strain swi4, stronger effect = lower value",0.994
same,normalized growth,"locus YER155C, strain BEM2 (second series), stronger effect = lower value",0.944
same,normalized growth,"locus YER155C, strain BEM2, stronger effect = lower value",0.982
same,normalized growth,"locus YER167W, strain BCK2, stronger effect = lower value",0.993
same,normalized growth,"locus YFR010W, strain ubp6, stronger effect = lower value",1
same,normalized growth,"locus YGL078C, strain dbp3, stronger effect = lower value",0.983
same,normalized growth,"locus YGL086W, strain mad1, stronger effect = lower value",0.922 (active)
same,normalized growth,"locus YGL167C, strain pmr1, stronger effect = lower value",1
same,normalized growth,"locus YGL173C, strain kem1, stronger effect = lower value",0.987
same,normalized growth,"locus YGL227W, strain vid30, stronger effect = lower value",0.998
same,normalized growth,"locus YGL240W, strain doc1, stronger effect = lower value",0.982
same,normalized growth,"locus YGL248W, strain PDE1, stronger effect = lower value",0.975
same,normalized growth,"locus YGL253W, strain hxk2, stronger effect = lower value",1
same,normalized growth,"locus YGR135W, strain pre9, stronger effect = lower value",0.886 (active)
same,normalized growth,"locus YGR229C, strain SMI1, stronger effect = lower value",0.991
same,normalized growth,"locus YGR252W, strain gcn5, stronger effect = lower value",0.777
same,normalized growth,"locus YHR013C, strain ard1, stronger effect = lower value",0.976
same,normalized growth,"locus YHR027C, strain rpn1, stronger effect = lower value",1.02
same,normalized growth,"locus YHR030C, strain SLT2, stronger effect = lower value",0.991
same,normalized growth,"locus YHR079C, strain IRE1 (second series), stronger effect = lower value",0.955
same,normalized growth,"locus YHR094C, strain hxt1, stronger effect = lower value",0.948
same,normalized growth,"locus YHR129C, strain ARP1, stronger effect = lower value",0.977
same,normalized growth,"locus YHR142W, strain chs7, stronger effect = lower value",0.981
same,normalized growth,"locus YHR200W, strain rpn10, stronger effect = lower value",0.941
same,normalized growth,"locus YIL066C, strain RNR3, stronger effect = lower value",0.968
same,normalized growth,"locus YIL073C, strain SPO22, stronger effect = lower value",0.887
same,normalized growth,"locus YIL125W, strain kgd1, stronger effect = lower value",0.977
same,normalized growth,"locus YIR030C, strain dcg1, stronger effect = lower value",0.962
same,normalized growth,"locus YJL092W, strain hpr5, stronger effect = lower value",0.994
same,normalized growth,"locus YJL095W, strain BCK1 (second series), stronger effect = lower value",0.99
same,normalized growth,"locus YJL095W, strain BCK1, stronger effect = lower value",0.91
same,normalized growth,"locus YJL115W, strain asf1, stronger effect = lower value",1
same,normalized growth,"locus YJL129C, strain trk1, stronger effect = lower value",0.939
same,normalized growth,"locus YJL134W, strain LCB3, stronger effect = lower value",0.981
same,normalized growth,"locus YJL154C, strain vps35, stronger effect = lower value",0.995
same,normalized growth,"locus YJL164C, strain tpk1, stronger effect = lower value",0.989
same,normalized growth,"locus YJL166W, strain qcr8, stronger effect = lower value",0.991
same,normalized growth,"locus YJL168C, strain set2, stronger effect = lower value",0.963
same,normalized growth,"locus YJL187C, strain SWE1 (second series), stronger effect = lower value",0.963
same,normalized growth,"locus YJL187C, strain SWE1, stronger effect = lower value",1.01
same,normalized growth,"locus YKL009W, strain mrt4, stronger effect = lower value",0.97
same,normalized growth,"locus YKL068W, stronger effect = lower value",0.969
same,normalized growth,"locus YKL085W, strain MDH1 (second series), stronger effect = lower value",0.966
same,normalized growth,"locus YKL085W, strain MDH1, stronger effect = lower value",0.966
same,normalized growth,"locus YKL160W, strain elf1, stronger effect = lower value",0.98
same,normalized growth,"locus YKL190W, strain CNB1, stronger effect = lower value",0.993
same,normalized growth,"locus YKR001C, strain vps1, stronger effect = lower value",0.914
same,normalized growth,"locus YKR026C, strain gcn3, stronger effect = lower value",0.992
same,normalized growth,"locus YKR091W, strain srl3, stronger effect = lower value",0.988
same,normalized growth,"locus YLL001W, strain dnm1, stronger effect = lower value",0.994
same,normalized growth,"locus YLL026W, stronger effect = lower value",0.999
same,normalized growth,"locus YLL041C, strain sdh2, stronger effect = lower value",0.99
same,normalized growth,"locus YLR027C, strain aat2, stronger effect = lower value",0.985
same,normalized growth,"locus YLR039C, strain RIC1, stronger effect = lower value",0.974
same,normalized growth,"locus YLR058C, strain SHM2, stronger effect = lower value",0.982
same,normalized growth,"locus YLR102C, strain apc9, stronger effect = lower value",0.961
same,normalized growth,"locus YLR221C, strain rsa3, stronger effect = lower value",1.01
same,normalized growth,"locus YLR258W, strain gsy2, stronger effect = lower value",0.983
same,normalized growth,"locus YLR262C, strain YPT6 (second series), stronger effect = lower value",1
same,normalized growth,"locus YLR268W, strain sec22, stronger effect = lower value",0.963
same,normalized growth,"locus YLR320W, strain mms22, stronger effect = lower value",0.977
same,normalized growth,"locus YLR330W, strain CHS5, stronger effect = lower value",0.98
same,normalized growth,"locus YLR342W, strain FKS1, stronger effect = lower value",0.994
same,normalized growth,"locus YLR357W, strain rsc2, stronger effect = lower value",1.01
same,normalized growth,"locus YLR370C, strain arc18, stronger effect = lower value",0.987
same,normalized growth,"locus YLR371W, strain rom2, stronger effect = lower value",0.965
same,normalized growth,"locus YLR384C, strain iki3, stronger effect = lower value",0.999
same,normalized growth,"locus YLR418C, strain cdc73, stronger effect = lower value",0.812 (active)
same,normalized growth,"locus YML016C, strain PPZ1, stronger effect = lower value",0.978
same,normalized growth,"locus YML032C, strain rad52, stronger effect = lower value",0.946
same,normalized growth,"locus YML120C, strain ndi1, stronger effect = lower value",0.987
same,normalized growth,"locus YML124C, strain tub3, stronger effect = lower value",0.969
same,normalized growth,"locus YMR058W, strain fet3, stronger effect = lower value",0.995
same,normalized growth,"locus YMR078C, strain ctf18, stronger effect = lower value",0.95
same,normalized growth,"locus YMR125W, strain sto1, stronger effect = lower value",0.995
same,normalized growth,"locus YMR129W, stronger effect = lower value",0.991
same,normalized growth,"locus YMR205C, strain PFK2, stronger effect = lower value",0.982
same,normalized growth,"locus YMR223W, strain ubp8, stronger effect = lower value",0.947
same,normalized growth,"locus YMR231W, strain pep5, stronger effect = lower value",0.99
same,normalized growth,"locus YMR263W, strain SAP30, stronger effect = lower value",0.965
same,normalized growth,"locus YMR307W, strain GAS1, stronger effect = lower value",0.849
same,normalized growth,"locus YNL067W, strain RPL9B, stronger effect = lower value",0.968
same,normalized growth,"locus YNL071W, strain lat1, stronger effect = lower value",0.985
same,normalized growth,"locus YNL209W, strain ssb2, stronger effect = lower value",0.992
same,normalized growth,"locus YNL233W, strain BNI4, stronger effect = lower value",0.937
same,normalized growth,"locus YNL248C, strain rpa49, stronger effect = lower value",0.998
same,normalized growth,"locus YNL250W, strain rad50, stronger effect = lower value",0.952
same,normalized growth,"locus YNL271C, strain bni1, stronger effect = lower value",0.962
same,normalized growth,"locus YNL298W, strain CLA4, stronger effect = lower value",0.959
same,normalized growth,"locus YNL307C, strain MCK1, stronger effect = lower value",0.917
same,normalized growth,"locus YNL322C, strain KRE1 (second series), stronger effect = lower value",0.996
same,normalized growth,"locus YNL322C, strain KRE1, stronger effect = lower value",0.982
same,normalized growth,"locus YNR049C, strain mso1, stronger effect = lower value",1.01
same,normalized growth,"locus YNR052C, strain pop2, stronger effect = lower value",0.969
same,normalized growth,"locus YOL006C, strain TOP1, stronger effect = lower value",0.788
same,normalized growth,"locus YOL012C, strain htz1",0.835
same,normalized growth,"locus YOL147C, strain pex11, stronger effect = lower value",0.949
same,normalized growth,"locus YOR001W, strain rrp6, stronger effect = lower value",1.01
same,normalized growth,"locus YOR061W, strain CKA2, stronger effect = lower value",0.991
same,normalized growth,"locus YOR069W, strain VPS5, stronger effect = lower value",0.977
same,normalized growth,"locus YOR070C, strain gyp1, stronger effect = lower value",0.985
same,normalized growth,"locus YOR080W, strain dia2, stronger effect = lower value",1.01
same,normalized growth,"locus YOR083W, strain WHI5, stronger effect = lower value",0.987
same,normalized growth,"locus YOR106W, strain vam3, stronger effect = lower value",1
same,normalized growth,"locus YOR136W, strain idh2, stronger effect = lower value",0.966
same,normalized growth,"locus YOR144C, strain elg1, stronger effect = lower value",0.958
same,normalized growth,"locus YOR184W, strain ser1, stronger effect = lower value",0.848 (active)
same,normalized growth,"locus YOR265W, strain rbl2, stronger effect = lower value",1.01
same,normalized growth,"locus YOR270C, strain vph1, stronger effect = lower value",0.907
same,normalized growth,"locus YOR290C, strain snf2, stronger effect = lower value",0.985
same,normalized growth,"locus YOR316C, strain cot1, stronger effect = lower value",0.947
same,normalized growth,"locus YPL051W, strain arl3, stronger effect = lower value",0.981
same,normalized growth,"locus YPL078C, strain atp4, stronger effect = lower value",0.979
same,normalized growth,"locus YPL106C, strain sse1, stronger effect = lower value",1
same,normalized growth,"locus YPL240C, strain hsp82, stronger effect = lower value",0.993
same,normalized growth,"locus YPR119W, strain clb2, stronger effect = lower value",0.958
same,normalized growth,"locus YPR141C, strain kar3, stronger effect = lower value",0.965
same,normalized growth,"locus YPR163C, strain tif3, stronger effect = lower value",0.902 (active)
same,normalized growth,"locus YPR167C, strain met16, stronger effect = lower value",0.952
same,normalized growth,"strain wtn01, stronger effect = lower value",0.936
